Data from article PMC5540273 (PLoS ONE, 2017).

Assays:
Conditions in all cases: concentration: 1 μM,replicates: in singlicate; n = 1
[1] = tested on: MAP3K15
[2] = tested on: MAP3K1
[3] = tested on: MAP3K2
[4] = tested on: MAP3K3
[5] = tested on: MAP3K4
[6] = tested on: MAP4K2
[7] = tested on: MAP4K3
[8] = tested on: MAP4K4
[9] = tested on: MAP4K5
[10] = tested on: MAPKAPK2
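Also: KINOMEscan kinase panel screen.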

SMILES	%Inh [1] [%]	%Inh [2] [%]	%Inh [3] [%]	%Inh [4] [%]	%Inh [5] [%]	%Inh [6] [%]	%Inh [7] [%]	%Inh [8] [%]	%Inh [9] [%]	%Inh [10] [%]
CC(C)c1nc(-c2cccc(NS(=O)(=O)c3ccccc3)c2)c(-c2ccnc(Nc3ccc4c(c3)CN(C)CC4)n2)s1 [GSK1649598]	30	6	98.5	84	79	0	96.9	95.5	98.9	0
Cc1nnc(-c2ccc3occ(-c4ccc(S(C)=O)cc4)c3n2)o1 (stereo not drawn)	0	0	0	0	1	0	44	0	38	0
O=C(Nc1cccc(Oc2ccc3nccn3n2)c1)Nc1cccc(C(F)(F)F)c1	0	17	3	10	30	0	3	68	26	0
Cn1ccc2ncnc(Oc3ccc(NC(=O)Nc4cncc(C(F)(F)F)c4)c(Cl)c3)c21	0	0	0	0	3	0	0	0	0	0
COc1cc2nccc(Nc3ccc(Oc4ccccc4)cc3)c2cc1OC.Cl [GI261656]	0	21	0	0	0	0	0	0	0	0
O=C(Nc1n[nH]c2cc(-c3ccco3)ccc12)C1CC1 [SB-737447]	17	0	23	24	0	2	5	21	0	0
CNC(=O)c1ccccc1Nc1nc(Nc2cccc(CS(C)(=O)=O)c2)ncc1C.O=CO [GSK1520489]	9	10	94.4	94	85	96.3	91	0	4	0
Nc1nccc(-c2ccc3c(N)n[nH]c3c2)n1 [GSK1034945]	0	20	10	0	5	67	4	6	0	79
CC(C(=O)NC1CCN(c2ccnc(Nc3ccc(F)cc3)n2)C1)c1ccc(Cl)cc1 (stereo not drawn) [GSK1379713]	0	0	0	0	17	0	0	12	4	26
CN(c1ccc2c(c1)nc(NCc1ccc(F)cc1)n2C)c1ccnc(Nc2ccc(CS(C)(=O)=O)cc2)n1.Cl [GW813244]	24	26	31	23	2	0	40	10	11	0
Cn1ccc2ncnc(Oc3ccc(NC(=O)Nc4cc(C(C)(C)C)on4)c(Cl)c3)c21	0	18	9	17	9	0	11	94	25	0
Cc1ccn2nc(-c3ccc(F)cc3)c(-c3ccncc3)c2c1.Cl [GW457859]	0	0	0	0	0	2	0	14	0	15
Cc1n[nH]c2cc(Nc3ccnc(Nc4cccc(CN5CCOCC5)c4)n3)ccc12 [GW682569]	0	29	8	0	0	5	0	10	14	0
Cn1ccc2ncnc(Oc3ccc(NC(=O)Nc4cnn(C(C)(C)C)c4)c(Cl)c3)c21	0	7	0	9	1	4	0	52	0	7
COC(=O)c1cccc(NC(=O)NC2CCN(c3ccnc(Nc4cc(OC)c(OC)c(OC)c4)n3)C2)c1 (stereo not drawn) [GSK1379767]	0	0	0	0	7	0	3	15	35	0
Cn1ccc2ncnc(Oc3ccc(NC(=O)Nc4cccc(C(F)(F)F)c4)c(F)c3)c21	0	0	0	18	13	0	20	17	40	22
CCCC(=O)Nc1n[nH]c2ncccc12 [SB-601436]	29	0	5	34	11	5	0	0	0	16
OCCn1cc(-c2cnc3nnn(Cc4ccc5ncccc5c4)c3n2)cn1	0	0	0	0	0	0	0	0	0	0
CN(c1cccc(CNc2nc(Nc3ccc4c(c3)CC(=O)N4)ncc2C(F)(F)F)c1)S(C)(=O)=O	0	0	44	11	3	0	18	34	0	0
CS(=O)(=O)Nc1ccc(-c2ccnc3[nH]ccc23)cc1 [GSK993273]	37	18	58	32	0	30	44	2	0	0
O=C(NOCC1CC1)c1cc(Br)c(F)c(F)c1Nc1ccc(I)cc1Cl	0	0	0	0	0	0	0	0	0	0
COc1cc2ncn(-c3cc(OCC4CCCCC4)c(C(N)=O)s3)c2cc1OC [GSK204559]	0	30	0	0	0	0	0	35	38	0
Cc1ccc(C(=O)Nc2ccc(Oc3ccc4nc(NC(=O)C5CC5)cn4c3)c(F)c2)c(=O)n1-c1ccccc1	0	0	0	5	12	0	16	0	0	0

SMILES	%Inh [1] [%]	%Inh [2] [%]	%Inh [3] [%]	%Inh [4] [%]	%Inh [5] [%]	%Inh [6] [%]	%Inh [7] [%]	%Inh [8] [%]	%Inh [9] [%]	%Inh [10] [%]
FC(F)(F)c1cc(Br)cc(Nc2nccc(-c3cnn4ncccc34)n2)c1 [GW810578]	0	3	14	29	15	41	7	0	18	0
c1ccc(Oc2ccc(Nc3ccnc4ccc(-c5ccccn5)cc34)cc2)cc1 [GW407034]	0	14	14	0	17	0	11	21	13	24
O=C1NCCc2[nH]c(-c3ccncc3)cc21	85	5	0	23	3	52	15	25	6	
C[C@@H]1CCN(C(=O)N2CCCC2)C[C@@H]1N(C)c1ncnc2[nH]ccc12	31	36	17	16	7	0	8	0	0	0
C[C@@H](Oc1cc(-n2cnc3cc(-c4cnn(C)c4)ccc32)sc1C(N)=O)c1ccccc1Cl [GSK580432]	12	90.6	20	20	37	60	93.8	32	98.9	0
Cl.Nc1n[nH]c2cc(-c3ccccn3)ccc12 [GSK2189892]	0	0	0	0	0	0	0	6	0	7
CN1CCN(CCCNc2nccc(-c3c(-c4ccc(F)cc4)nn4cc(C(N)=O)ccc34)n2)CC1 [GW622475]	0	24	0	0	16	0	0	65	33	0
CC(=O)Nc1nc2cnc(Nc3cc(NC(=O)c4cccc(CC(C)(C)C#N)c4)ccc3C)nc2s1	22	13	0	36	0	0	0	7	0	0
C[C@@H]1CNc2c(sc3ccc4nc(-c5ccc(O)cc5)ccc4c23)C(=O)N1	61	0	12	11	16	85	31	26	13	99
C[C@@H](Oc1cc(-n2cnc3cc(-c4ccncc4)ccc32)sc1C(N)=O)c1ccccc1Cl [GSK479719]	18	91.9	10	1	13	24	65	13	85	0
COC(=O)Nc1nc2cc(Oc3ccc(NC(=O)Nc4cc(C(F)(F)F)ccc4Cl)cc3)ccc2[nH]1.Cl [GW697465]	0	14	0	0	1	0	0	12	23	14
N#Cc1cccc(C(=O)NC2CCN(c3ccnc(Nc4ccc(F)cc4)n3)C2)c1 (stereo not drawn) [GSK1379708]	0	1	11	0	33	0	0	7	1	14
Cc1cccc(-c2nc(Nc3ccncc3)c3sccc3n2)n1 [GW869641]	30	37	44	28	0	50	5	37	11	0
Cc1ccc(CC(=O)N2CCc3cc(-c4cn(C)c5ncnc(N)c45)ccc32)cc1 [GSK2634758]	0	10	55	22	90.3	3	96.7	0	77	6
NC(=O)c1ccc(-c2cc3ncnc(SCC(=O)O)c3s2)cc1	0	0	0	0	0	0	0	5	1	0
CCN1CCN(CCCC(=O)Nc2n[nH]c3nc(-c4ccc(O)cc4)c(Br)cc23)CC1 [SB-731579]	0	0	0	0	0	0	0	7	5	17
Cc1cccc2c(-c3ccncc3)c(-c3ccc(F)cc3)nn12.Cl [GW461487]	100	13	19	0	20	0	0	9	0	0
O=c1[nH]cc(-c2ccc(O)cc2)c2sc(-c3ccncc3)cc12 [GSK1033723]	0	13	7	0	0	0	0	0	0	0
Cc1ccc(Nc2ccnc(Nc3ccc4c(c3)CS(=O)(=O)C4)n2)cc1O.Cl [GW579362]	0	27	88	73	29	22	0	52	33	0
O=C(Nc1ccccc1)c1cccc(Oc2ccc3nccn3n2)c1	0	10	0	0	20	2	0	0	0	0
Cn1cc(-c2cccc3c(N)c(C(N)=O)nnc23)cn1	7	29	14	30	95	0	8	22	14	0
COC(=O)c1cccc(NC(=O)NC2CCN(c3ccnc(NCc4ccc(F)cc4)n3)CC2)c1 [GSK1379860]	0	24	8	0	22	0	0	0	0	0
Cn1ccc2ncnc(Oc3ccc(NC(=O)Nc4ccnc(C(F)(F)F)c4)c(Cl)c3)c21	0	0	0	6	0	0	3	0	0	1

SMILES	%Inh [1] [%]	%Inh [2] [%]	%Inh [3] [%]	%Inh [4] [%]	%Inh [5] [%]	%Inh [6] [%]	%Inh [7] [%]	%Inh [8] [%]	%Inh [9] [%]	%Inh [10] [%]
O=C(NCC1CC1)c1ccc(-c2cc(C(=O)NC3CC3)ccc2F)cc1 [GW810445]	0	0	0	0	0	0	0	0	0	0
COc1cccc(C2=C(Nc3cccc(Cl)c3)C(=O)NC2=O)c1 [SB-341556]	21	28	17	29	15	0	84	19	2	20
CN1CCN(CCNc2nc3cc(Oc4ccc(NC(=O)Nc5cc(C(F)(F)F)ccc5F)cc4)ccc3[nH]2)CC1.Cl.Cl [GW768504]	0	0	0	0	0	0	0	1	6	4
COc1cccc(CNC(=O)NC2CCN(c3ccnc(Nc4cc(OC)c(OC)c(OC)c4)n3)C2)c1 (stereo not drawn) [GSK1379765]	0	10	0	0	0	0	1	1	3	46
CC(=O)Nc1ccc(-c2cc3ncnc(SCC(=O)O)c3s2)cc1	27	16	5	1	37	17	22	0	0	0
Cc1ccc2c(-c3ccnc(Nc4ccc(C(F)(F)F)cc4)n3)cnn2n1 [GW819776]	10	0	20	0	0	0	0	0	0	0
Cn1ccc2ncnc(Oc3ccc(NC(=O)Nc4cccc(C(F)(F)F)c4)c(Cl)c3)c21	0	0	6	0	4	6	0	12	1	0
Cl.c1ccc(Oc2ccc(Nc3ccnc4cc(-c5ccc(CN6CCNCC6)o5)ccc34)cc2)nc1 [GW567142]	3	1	0	0	0	0	0	0	13	0
COc1cc(Nc2nccc(N3CCC(NC(=O)c4cccc(C#N)c4)C3)n2)cc(OC)c1OC (stereo not drawn) [GSK1379751]	0	2	19	0	0	0	0	0	0	0
CCNCC(Cc1ccccc1)NC(=O)c1cc(Br)c(-c2ccnc3[nH]ccc23)s1.Cl.Cl (stereo not drawn) [GSK1383280]	0	12	33	0	0	27	4	37	0	0
CC(C)S(=O)(=O)N1CCN(Cc2ccc3c(c2)nc(NC(=O)c2ccsc2)n3C[C@H](O)c2ccccc2)CC1 [GW635815]	0	8	47	53	53	84	0	45	2	0
CCn1c(-c2nonc2N)nc2cncc(CNC3CCNCC3)c21.Cl [SB-747651]	3	6	13	0	14	0	0	0	0	19
COc1ccc(Nc2nccc(N3CCC(NC(=O)c4cccc(C#N)c4)C3)n2)cc1 (stereo not drawn) [GSK1379730]	0	1	0	0	40	0	0	16	10	0
C[C@@H](Oc1cc(-n2cnc3ccc(-c4ccncc4)cc32)sc1C(N)=O)c1ccccc1Cl [GSK483724]	0	41	4	0	21	10	10	11	15	0
O=C(Nc1cccc(C(F)(F)F)c1)c1cccc(Oc2ccc3nccn3n2)c1	1	21	19	0	22	0	8	14	23	0
CS(=O)(=O)c1cccc(CNc2nc(Nc3ccc4c(c3)[C@@H]3C[C@@H]4CNC3=O)ncc2C(F)(F)F)c1	0	0	65	47	0	68	68	40	0	0
CCn1c(-c2nonc2N)nc2cncc(Br)c21 [SB-738004]	18	10	0	0	3	40	0	3	0	10
CCOC(=O)N1CCC(n2cnc(-c3ccc(F)cc3)c2-c2ccnc(N)n2)CC1 [SB-219952]	36	29	6	11	6	0	0	9	4	24
Cl.Cl.NC[C@H](CC1CCCCC1)NC(=O)c1ccc(-c2ccnc3[nH]ccc23)s1 [GSK1581428]	25	12	40	33	10	95.7	47	20	12	0
NC(=O)Nc1sc(-c2ccc(F)cc2)cc1C(N)=O [GW789449]	16	10	85	72	18	23	0	26	13	0
CS(=O)c1ccc(-c2coc3ccc(-c4n[nH]c(=O)o4)cc23)cc1 (stereo not drawn)	37	0	0	11	5	2	1	0	0	0
